The full data set covers some 8,800 targets. This sample favours those with a hit. About 0.5% of all pairs of compound and target were hits.
Assays:
Assay in all cases: log2 fold change, soluble protein after heating vs DMSO (PISA); higher = thermal stabilisation; K562 lysate, 10 uM; active = over 0.2 and 3.5 SD of the protein, either way, in both replicates (recomputed)
vemurafenib = compound: CCCS(=O)(=O)Nc1ccc(F)c(C(=O)c2c[nH]c3ncc(-c4ccc(Cl)cc4)cc23)c1F [vemurafenib]
In short: (§1)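 Quantification was by TMTpro 16plex LC-MS/MS with equalised channel sums, applied to the supernatant after 21,000xg for 90 min. Samples were crude K562 extract at 1 mg/mL protein in PBS pH 7.4 with 1 mM MgCl2, treated with 10 μM compound for 30 min, heated for 3 min across 48°C-58°C, pooled and brought to 0.5% NP-40 at 4°C. Values are log-two fold changes in thermal stability relative to solvent controls, from duplicates.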

[1] = compound: CCCS(=O)(=O)Nc1ccc(F)c(C(=O)c2c[nH]c3ncc(Cl)cc23)c1F
In short: as §1

barasertib = compound: CCN(CCCOc1ccc2c(Nc3cc(CC(=O)Nc4cccc(F)c4)[nH]n3)ncnc2c1)CCOP(=O)(O)O [barasertib]
In short: as §1

[2] = compound: CC[C@@H]1C(=O)N(C)c2cnc(Nc3ccc(C(=O)NC4CCN(C)CC4)cc3OC)nc2N1C1CCCC1
In short: as §1

volasertib = compound: CC[C@@H]1C(=O)N(C)c2cnc(Nc3ccc(C(=O)N[C@H]4CC[C@H](N5CCN(CC6CC6)CC5)CC4)cc3OC)nc2N1C(C)C [volasertib]
In short: as §1

[3] = compound: CCn1c(C(=O)N(C2CC2)C2CC2)cc2c3c(ncn3C)c(Nc3cc(C)n(C)n3)nc21
In short: as §1

[4] = compound: CCn1cc(-c2ccnc3[nH]c(-c4cccc(CN(C)C)c4)cc23)c(-c2ccc(NC(=O)N(C)C)cc2)n1
In short: as §1

[5] = compound: CN1CCC(CNc2ccc3ncc(-c4cccc(OC(F)(F)F)c4)n3n2)CC1
In short: as §1

saracatinib = compound: CN1CCN(CCOc2cc(OC3CCOCC3)c3c(Nc4c(Cl)ccc5c4OCO5)ncnc3c2)CC1 [saracatinib]
In short: as §1

sotrastaurin = compound: CN1CCN(c2nc(C3=C(c4c[nH]c5ccccc45)C(=O)NC3=O)c3ccccc3n2)CC1 [sotrastaurin]
In short: as §1

alvocidib = compound: CN1CC[C@H](c2c(O)cc(O)c3c(=O)cc(-c4ccccc4Cl)oc23)[C@H](O)C1 [alvocidib]
In short: as §1

Tubastatin A = compound: CN1CCc2c(c3ccccc3n2Cc2ccc(C(=O)NO)cc2)C1 [Tubastatin A]
In short: as §1

[6] = compound: CNC(=O)C1=CC=CC=C1NC2=NC(=NC=C2Cl)NC3=C(C=C(C=C3)N4CCOCC4)OC
In short: as §1

defactinib = compound: CNC(=O)c1ccc(Nc2ncc(C(F)(F)F)c(NCc3nccnc3N(C)S(C)(=O)=O)n2)cc1 [defactinib]
In short: as §1

[7] = compound: CNc1nc(-c2ccc3c(N)n[nH]c3c2)cc(N2C[C@@H](C(=O)NC3CCCCC3)CC[C@H]2C)n1
In short: as §1

encorafenib = compound: COC(=O)N[C@@H](C)CNc1nccc(-c2cn(C(C)C)nc2-c2cc(Cl)cc(NS(C)(=O)=O)c2F)n1 [encorafenib]
In short: as §1

[8] = compound: COC(=O)[C@H](CCSC)NC(=O)C1=C(C=C(C=C1)NC[C@H](CS)N)C2=CC=CC=C2
In short: as §1

alisertib = compound: COc1cc(Nc2ncc3c(n2)-c2ccc(Cl)cc2C(c2c(F)cccc2OC)=NC3)ccc1C(=O)O [alisertib]
In short: as §1

[9] = compound: COc1cc2nc(-c3cc(F)ccc3O)nc(N[C@@H]3CNC[C@H]3C(C)(C)O)c2cc1OC
In short: as §1

gefitinib = compound: COc1cc2ncnc(Nc3ccc(F)c(Cl)c3)c2cc1OCCCN1CCOCC1 [gefitinib]
In short: as §1

Measured: log2 fold change

PHOSPHO2 (UniProt Q8TCD6)
Chain of UniProt Q8TCD6 (Q8TCD6 whole entry, looked up): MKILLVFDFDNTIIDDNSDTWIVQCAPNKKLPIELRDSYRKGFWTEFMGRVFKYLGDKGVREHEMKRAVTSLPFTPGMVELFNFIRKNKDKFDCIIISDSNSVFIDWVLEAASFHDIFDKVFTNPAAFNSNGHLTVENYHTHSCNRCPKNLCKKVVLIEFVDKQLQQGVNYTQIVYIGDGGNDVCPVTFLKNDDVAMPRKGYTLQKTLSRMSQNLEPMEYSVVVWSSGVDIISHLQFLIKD
inactive: vemurafenib -0.023 | [1] -0.026 | barasertib 0.047 | [2] 0.232 | volasertib 0.019 | [3] 0.003 | [4] -0.084 | [5] 0.001 | saracatinib -0.023 | sotrastaurin 0.039 | alvocidib 0.053 | Tubastatin A -0.042 | [6] -0.026 | defactinib -0.008 | [7] -0.008 | encorafenib -0.02 | alisertib -0.013 | [9] -0.008 | gefitinib 0.016
active: [8] 0.356

PHLDB1 (UniProt Q86UU1)
inactive: vemurafenib -0.071 | [1] 0.162 | barasertib 0.01 | [2] 0.033 | volasertib -0.044 | [3] 0.001 | [4] 0.095 | [5] -0.014 | saracatinib 0.005 | sotrastaurin -0.049 | alvocidib -0.067 | Tubastatin A -0.1 | [6] -0.031 | defactinib 0.023 | [7] 0.049 | encorafenib -0.041 | [8] -0.05 | alisertib 0.009 | [9] -0.037 | gefitinib 0.017

PRKAR2B (UniProt P31323)
active: [5] -0.26
inactive: vemurafenib 0.01 | [1] 0 | barasertib 0.053 | [2] -0.028 | volasertib -0.043 | [3] -0.032 | [4] 0.051 | saracatinib 0.007 | sotrastaurin -0.17 | alvocidib 0 | Tubastatin A -0.021 | [6] -0.05 | defactinib -0.117 | [7] -0.023 | encorafenib 0.04 | [8] 0.1 | alisertib -0.014 | [9] -0.032 | gefitinib -0.046

PTS (UniProt Q03393)
inactive: [1] 0.044 | barasertib 0.051 | [2] 0.054 | volasertib 0.014 | [3] 0.02 | [4] -0.045 | [5] 0.01 | saracatinib 0.104 | sotrastaurin 0.057 | alvocidib -0.055 | Tubastatin A -0.007 | [6] 0.043 | defactinib -0.059 | [7] 0.015 | encorafenib 0.1 | [8] -0.022 | alisertib -0.009 | [9] 0.016 | gefitinib 0.121
active: vemurafenib 0.33

PIP4P2 (UniProt Q8N4L2)
Chain of UniProt Q8N4L2 (Q8N4L2 whole entry, looked up): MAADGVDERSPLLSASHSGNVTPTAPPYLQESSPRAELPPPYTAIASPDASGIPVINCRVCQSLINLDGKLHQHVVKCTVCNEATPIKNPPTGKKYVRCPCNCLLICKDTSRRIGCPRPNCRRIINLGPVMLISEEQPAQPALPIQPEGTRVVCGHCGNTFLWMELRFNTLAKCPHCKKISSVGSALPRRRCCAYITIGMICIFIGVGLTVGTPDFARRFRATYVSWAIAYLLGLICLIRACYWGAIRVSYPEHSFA
inactive: vemurafenib 0.038 | [1] 0.031 | barasertib 0.311 | [2] 0.039 | volasertib 0.01 | [3] -0.016 | [4] 0.022 | [5] 0.03 | saracatinib 0.038 | sotrastaurin -0.16 | alvocidib -0.03 | Tubastatin A 0.038 | [6] -0.021 | defactinib -0.009 | [7] 0.062 | encorafenib 0 | [8] -0.12 | alisertib 0.006 | [9] 0.052 | gefitinib 0.111

PCBP2 isoform 8 (UniProt Q15366)
Chain of UniProt Q15366 (Q15366 whole entry, looked up): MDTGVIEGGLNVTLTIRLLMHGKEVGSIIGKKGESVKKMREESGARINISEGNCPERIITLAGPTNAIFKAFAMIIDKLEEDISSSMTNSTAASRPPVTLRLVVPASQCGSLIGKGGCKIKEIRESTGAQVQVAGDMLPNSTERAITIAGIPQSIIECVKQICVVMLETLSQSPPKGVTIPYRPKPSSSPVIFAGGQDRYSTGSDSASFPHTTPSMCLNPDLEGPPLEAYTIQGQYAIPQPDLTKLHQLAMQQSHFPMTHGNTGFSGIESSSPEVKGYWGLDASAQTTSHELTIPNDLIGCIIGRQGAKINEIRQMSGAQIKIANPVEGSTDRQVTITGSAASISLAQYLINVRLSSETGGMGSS
inactive: vemurafenib 0.078 | [1] 0.051 | barasertib 0.016 | [2] 0.001 | volasertib -0.05 | [3] -0.152 | [4] 0.054 | [5] -0.003 | saracatinib -0.018 | sotrastaurin -0.045 | alvocidib -0.01 | Tubastatin A -0.133 | [6] 0.022 | defactinib 0 | [7] 0.079 | encorafenib 0.053 | [8] 0.108 | alisertib -0.013 | [9] -0.085 | gefitinib -0.122

POLR3E (UniProt Q9NVU0)
inactive: vemurafenib 0.011 | [1] 0.02 | barasertib 0.003 | [2] 0.018 | volasertib -0.004 | [3] -0.012 | [4] 0.035 | [5] 0.012 | saracatinib 0.017 | sotrastaurin 0.048 | alvocidib 0.011 | Tubastatin A -0.08 | [6] 0.009 | defactinib 0.02 | [7] 0.009 | encorafenib 0.004 | [8] 0.104 | alisertib 0.024 | [9] -0.003 | gefitinib 0.009

PRKDC (UniProt P78527)
Chain of UniProt P78527 (P78527 whole entry, looked up): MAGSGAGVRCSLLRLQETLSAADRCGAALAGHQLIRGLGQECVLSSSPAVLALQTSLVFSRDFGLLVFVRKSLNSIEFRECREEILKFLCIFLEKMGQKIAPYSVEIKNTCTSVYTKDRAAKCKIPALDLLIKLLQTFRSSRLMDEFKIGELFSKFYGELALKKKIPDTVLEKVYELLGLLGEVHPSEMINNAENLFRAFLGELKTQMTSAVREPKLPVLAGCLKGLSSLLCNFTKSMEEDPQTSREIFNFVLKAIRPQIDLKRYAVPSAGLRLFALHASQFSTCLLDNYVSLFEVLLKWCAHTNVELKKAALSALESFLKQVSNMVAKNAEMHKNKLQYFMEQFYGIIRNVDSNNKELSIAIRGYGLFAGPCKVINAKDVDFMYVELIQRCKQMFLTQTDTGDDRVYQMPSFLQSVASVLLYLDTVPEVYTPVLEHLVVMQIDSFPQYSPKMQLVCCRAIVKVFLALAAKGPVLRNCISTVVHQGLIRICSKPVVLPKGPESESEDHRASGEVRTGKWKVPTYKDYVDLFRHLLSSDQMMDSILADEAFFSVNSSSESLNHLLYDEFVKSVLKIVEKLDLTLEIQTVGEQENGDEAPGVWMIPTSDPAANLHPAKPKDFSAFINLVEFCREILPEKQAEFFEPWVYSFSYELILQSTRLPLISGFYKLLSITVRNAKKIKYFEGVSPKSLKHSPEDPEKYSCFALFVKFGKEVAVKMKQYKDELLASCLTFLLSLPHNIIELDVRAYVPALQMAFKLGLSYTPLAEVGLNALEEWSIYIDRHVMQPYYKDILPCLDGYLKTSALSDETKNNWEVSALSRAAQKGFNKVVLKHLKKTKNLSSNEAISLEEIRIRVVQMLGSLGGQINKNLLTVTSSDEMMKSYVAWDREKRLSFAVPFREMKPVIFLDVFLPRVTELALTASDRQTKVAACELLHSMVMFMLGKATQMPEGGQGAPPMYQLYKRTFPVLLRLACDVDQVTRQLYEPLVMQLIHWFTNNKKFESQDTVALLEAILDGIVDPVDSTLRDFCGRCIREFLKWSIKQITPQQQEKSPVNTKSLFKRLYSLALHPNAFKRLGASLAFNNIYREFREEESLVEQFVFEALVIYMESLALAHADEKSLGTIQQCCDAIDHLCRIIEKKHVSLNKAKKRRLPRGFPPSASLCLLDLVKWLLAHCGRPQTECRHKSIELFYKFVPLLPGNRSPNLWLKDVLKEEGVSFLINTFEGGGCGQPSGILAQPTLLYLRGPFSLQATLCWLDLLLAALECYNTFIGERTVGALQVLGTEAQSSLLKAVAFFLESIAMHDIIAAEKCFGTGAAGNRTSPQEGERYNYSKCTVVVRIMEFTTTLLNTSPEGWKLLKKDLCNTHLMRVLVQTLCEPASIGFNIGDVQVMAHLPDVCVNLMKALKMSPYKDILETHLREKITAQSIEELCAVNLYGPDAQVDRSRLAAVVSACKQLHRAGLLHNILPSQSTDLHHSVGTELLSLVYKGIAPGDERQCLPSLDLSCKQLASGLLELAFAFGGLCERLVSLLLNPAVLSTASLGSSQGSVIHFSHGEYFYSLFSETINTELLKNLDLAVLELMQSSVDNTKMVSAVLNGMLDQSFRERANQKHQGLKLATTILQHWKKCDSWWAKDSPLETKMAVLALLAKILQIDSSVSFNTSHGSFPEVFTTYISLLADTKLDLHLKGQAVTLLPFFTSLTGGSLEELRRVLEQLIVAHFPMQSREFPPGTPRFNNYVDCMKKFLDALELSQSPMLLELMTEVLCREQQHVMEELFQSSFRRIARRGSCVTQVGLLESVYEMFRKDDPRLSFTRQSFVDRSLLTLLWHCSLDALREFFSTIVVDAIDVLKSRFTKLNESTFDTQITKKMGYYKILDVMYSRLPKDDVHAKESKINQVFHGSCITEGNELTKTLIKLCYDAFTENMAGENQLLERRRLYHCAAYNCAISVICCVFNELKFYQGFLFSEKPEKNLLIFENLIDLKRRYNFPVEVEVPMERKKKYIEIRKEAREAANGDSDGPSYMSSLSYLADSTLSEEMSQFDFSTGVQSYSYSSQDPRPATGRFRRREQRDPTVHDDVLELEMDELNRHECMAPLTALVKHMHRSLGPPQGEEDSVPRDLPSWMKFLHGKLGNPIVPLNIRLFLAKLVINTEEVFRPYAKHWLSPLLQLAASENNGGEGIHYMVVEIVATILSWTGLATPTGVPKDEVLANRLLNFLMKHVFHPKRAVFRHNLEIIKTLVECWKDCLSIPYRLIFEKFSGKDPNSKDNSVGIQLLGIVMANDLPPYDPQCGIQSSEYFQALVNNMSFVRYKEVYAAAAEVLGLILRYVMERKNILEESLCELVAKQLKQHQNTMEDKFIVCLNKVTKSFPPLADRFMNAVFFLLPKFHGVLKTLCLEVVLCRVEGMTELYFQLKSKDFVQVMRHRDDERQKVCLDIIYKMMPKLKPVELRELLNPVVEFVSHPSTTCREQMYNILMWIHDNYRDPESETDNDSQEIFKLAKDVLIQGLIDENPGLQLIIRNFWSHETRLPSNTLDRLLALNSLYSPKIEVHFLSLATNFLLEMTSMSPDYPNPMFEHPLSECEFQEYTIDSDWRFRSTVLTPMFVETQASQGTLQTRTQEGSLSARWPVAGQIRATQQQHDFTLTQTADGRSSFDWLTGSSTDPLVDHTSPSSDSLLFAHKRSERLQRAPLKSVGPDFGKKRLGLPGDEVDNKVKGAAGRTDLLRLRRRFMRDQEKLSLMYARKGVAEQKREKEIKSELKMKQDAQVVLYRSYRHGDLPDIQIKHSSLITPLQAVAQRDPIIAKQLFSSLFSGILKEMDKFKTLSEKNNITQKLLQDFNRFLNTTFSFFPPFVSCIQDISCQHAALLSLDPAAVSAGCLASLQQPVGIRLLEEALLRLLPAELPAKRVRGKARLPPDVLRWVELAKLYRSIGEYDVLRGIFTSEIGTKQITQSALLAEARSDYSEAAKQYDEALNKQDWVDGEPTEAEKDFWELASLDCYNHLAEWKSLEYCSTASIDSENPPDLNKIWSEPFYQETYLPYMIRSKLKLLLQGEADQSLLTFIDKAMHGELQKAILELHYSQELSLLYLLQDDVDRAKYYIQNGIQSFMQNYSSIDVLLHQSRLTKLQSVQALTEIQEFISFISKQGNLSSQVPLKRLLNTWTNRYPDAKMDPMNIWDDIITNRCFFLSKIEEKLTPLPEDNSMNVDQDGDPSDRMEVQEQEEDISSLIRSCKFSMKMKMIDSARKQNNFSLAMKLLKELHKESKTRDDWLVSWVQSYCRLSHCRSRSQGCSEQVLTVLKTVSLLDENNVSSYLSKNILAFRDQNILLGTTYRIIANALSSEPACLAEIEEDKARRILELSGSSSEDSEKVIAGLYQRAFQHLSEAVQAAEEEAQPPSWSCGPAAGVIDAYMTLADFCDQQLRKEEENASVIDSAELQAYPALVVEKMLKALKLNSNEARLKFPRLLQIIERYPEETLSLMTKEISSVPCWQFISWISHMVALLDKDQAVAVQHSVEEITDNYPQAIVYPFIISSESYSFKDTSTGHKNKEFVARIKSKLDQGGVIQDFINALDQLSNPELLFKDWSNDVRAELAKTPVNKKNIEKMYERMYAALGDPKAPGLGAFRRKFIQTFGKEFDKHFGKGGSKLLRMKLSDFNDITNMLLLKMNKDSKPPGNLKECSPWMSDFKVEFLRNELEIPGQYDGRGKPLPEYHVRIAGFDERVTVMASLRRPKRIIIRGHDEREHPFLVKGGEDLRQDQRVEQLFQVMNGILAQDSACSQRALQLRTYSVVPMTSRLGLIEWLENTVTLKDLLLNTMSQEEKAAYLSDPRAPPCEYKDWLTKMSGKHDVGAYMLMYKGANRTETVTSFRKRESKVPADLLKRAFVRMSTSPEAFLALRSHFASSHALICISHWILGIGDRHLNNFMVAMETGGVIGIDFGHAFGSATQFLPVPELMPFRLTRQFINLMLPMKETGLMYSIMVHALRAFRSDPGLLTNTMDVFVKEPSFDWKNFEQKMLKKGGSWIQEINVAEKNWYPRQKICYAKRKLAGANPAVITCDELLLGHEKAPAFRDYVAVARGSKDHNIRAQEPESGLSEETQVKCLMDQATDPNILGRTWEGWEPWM
inactive: vemurafenib 0.132 | [1] 0.014 | barasertib -0.009 | [2] -0.058 | volasertib -0.062 | [3] 0.063 | [4] -0.12 | [5] 0.097 | saracatinib -0.007 | sotrastaurin 0.048 | alvocidib -0.06 | Tubastatin A -0.114 | [6] -0.002 | defactinib 0.033 | [7] -0.03 | encorafenib -0.022 | [8] -0.035 | alisertib 0.012 | [9] -0.003

— the supplement of paper PMC10849652
